Source: PubChem
ABHD5-PLIN5 inh: inhibitors of human ABHD5-perilipin-5 interaction. Q00G26+Q8WTS1. Split G. princeps luciferase complementation, luminescence, 4 h. inhibition, % at 4 µM. 360,000 compounds, 0.78% hits. AID 602281;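 active means inhibition above the mean inhibition across every tested compound plus 3 SD, cut at about 22% in these data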;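 further: 0% = DMSO only wells and the 100% control is not disclosed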
TLR9-MyD88 block: TLR9-MyD88 interaction inhibition. inhibition, % at 4.98 µM. CHO BLA complementation TLR9-MyD88, CCF4 FRET ratio. Q9NR96+Q99836. 340,000 compounds, 0.21% hits;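 active means inhibition above the mean over all tested compounds plus 3 SD, cut at about 21% in these data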;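 further: 0% = DMSO only wells and 100% = clavulanate BLA inhibitor control wells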
PRMT1 inh: blocks human protein arginine methyltransferase 1 | Q99873 | recombinant PRMT1, activity-based probe fluorescence polarization | inhibition, % at 2.79 µM | 370,000 compounds, 1.3% hits | AID 652257;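 active means inhibition above about 21% made by adding two undisclosed values, limit read from the data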
Target sequence (Q99873 whole entry, looked up): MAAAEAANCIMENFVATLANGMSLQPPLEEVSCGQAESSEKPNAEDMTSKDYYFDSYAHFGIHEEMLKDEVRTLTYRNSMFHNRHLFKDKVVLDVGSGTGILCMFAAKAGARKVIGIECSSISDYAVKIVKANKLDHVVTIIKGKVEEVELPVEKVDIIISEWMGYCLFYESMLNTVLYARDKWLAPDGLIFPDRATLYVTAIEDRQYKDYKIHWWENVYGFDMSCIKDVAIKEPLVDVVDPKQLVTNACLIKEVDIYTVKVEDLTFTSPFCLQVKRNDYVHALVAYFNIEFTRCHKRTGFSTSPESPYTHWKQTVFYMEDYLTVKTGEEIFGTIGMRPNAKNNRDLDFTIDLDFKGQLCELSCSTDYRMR
rCAG RNA binder: binds r(CAG) RNA repeats | r(CAG) RNA repeat, TO-PRO-1 dye displacement fluorescence | inhibition, % at 3 µM | 370,000 compounds, 1.3% hits | AID 651821;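 active means inhibition above the plate cutoff, the mean of all test compounds on that plate plus 3 SD, cut at about 35% in these data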;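 further: 0% = DMSO alone and 100% = 100 µM mitoxantrone as full dye displacement; higher means more dye released from RNA so lower well fluorescence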
NOD2 RIPK2 PPI: inhibitors of human NOD2-RIPK2 interaction; O43353; CHO BLA complementation NOD2-RIPK2, CCF4 ratio; inhibition, % at 4.98 µM; 360,000 compounds, 0.38% hits; in the data active means inhibition above about 21%;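 further: 0% = vehicle only and 100% = reference blocker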
TLR4-MyD88 BLA: blocks binding of human TLR4 to MyD88; O00206+Q99836; HeLa CL3-4 TLR4/MyD88 BLA complementation, FRET ratio; inhibition, % at 8.4 µM; 200,000 compounds, 0.18% hits; in the data active means inhibition above about 25%;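 further: 0% = vehicle and 100% = reference inhibitor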
PRMT1 confirm: confirmation of human PRMT1 inhibitors | AID 687036 | 3,300 compounds, 42% hits | recombinant His-PRMT1, activity-based probe fluorescence polarization | shares compounds with PRMT1 inh | inhibition, % at 2.79 µM;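 active means mean inhibition across replicates above the hit cutoff derived for the earlier primary screen, cut at about 22% in these data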
* = called active by the depositor. In the library only some 3.3% were active in any assay of this set; here they are far more common.

For CCCCNC(=O)C[C@@H]1C[C@@]2(C(=O)OCC)CCC=C2N(CCC2=CCCCC2)C1=O the results were ABHD5-PLIN5 inh 3, PRMT1 inh 5, rCAG RNA binder 3 and NOD2 RIPK2 PPI -2.
Cc1ccc(S(=O)(=O)c2nc(/C=C/c3ccccc3)oc2N2CCC(C(N)=O)CC2)cc1 was read as ABHD5-PLIN5 inh 12, TLR9-MyD88 block 5, PRMT1 inh 8, rCAG RNA binder 4 and NOD2 RIPK2 PPI -5.
`CCN(CC)c1ccc(NC(=O)CSc2ccsc2[N+](=O)[O-])c(C)c1` gave ABHD5-PLIN5 inh -15, TLR9-MyD88 block 6, PRMT1 inh 1, rCAG RNA binder 17, NOD2 RIPK2 PPI 2 and TLR4-MyD88 BLA -18.
Screening O=C(Nc1nnc(-c2ccccc2Cl)o1)c1ccco1 returned ABHD5-PLIN5 inh 3, TLR9-MyD88 block 4, PRMT1 inh -1, rCAG RNA binder 2, NOD2 RIPK2 PPI -3 and TLR4-MyD88 BLA -4.
COc1cc(OC)cc(OCC(O)Cn2ccnc2)c1 (stereo not given) was read as ABHD5-PLIN5 inh 2, TLR9-MyD88 block 1, PRMT1 inh -4, rCAG RNA binder 0, NOD2 RIPK2 PPI 6 and TLR4-MyD88 BLA 1.
For CCCC[n+]1c(C)sc2ccc(C)cc21 the results were ABHD5-PLIN5 inh -3, TLR9-MyD88 block -8, PRMT1 inh 42*, rCAG RNA binder 3, NOD2 RIPK2 PPI -5, TLR4-MyD88 BLA -5 and PRMT1 confirm 18.
`CSC1=NSC2=NC(=O)/C(=C\c3coc4ccccc4c3=O)C(=N)N12` gave ABHD5-PLIN5 inh -9, TLR9-MyD88 block -2, PRMT1 inh 31*, rCAG RNA binder -213, NOD2 RIPK2 PPI 6, TLR4-MyD88 BLA 10 and PRMT1 confirm 72*.
For Cc1ccc(C(=O)/C=C/c2ccc(-c3ccccc3[N+](=O)[O-])o2)cc1 the results were ABHD5-PLIN5 inh 20, TLR9-MyD88 block 2, PRMT1 inh 34*, rCAG RNA binder 21, NOD2 RIPK2 PPI 7, TLR4-MyD88 BLA -1 and PRMT1 confirm -3.
CC(C)(C)S(=O)N1Cc2cc(C(=O)Nc3ccc(-c4ccccc4)cc3)nc(-c3cccc(-c4cc5ccccc5o4)c3)c2[C@@H]1CCO (stereo not given in full) was read as ABHD5-PLIN5 inh 4, PRMT1 inh 3, rCAG RNA binder 15 and NOD2 RIPK2 PPI 6.
CNC(=O)C1(C)Cc2c(-c3ccc(NC(C)=O)cc3)ccnc2O1 (stereo not given) was read as ABHD5-PLIN5 inh -9, PRMT1 inh -2, rCAG RNA binder 2 and NOD2 RIPK2 PPI 4.
Screening S=c1[nH]nc(SCc2ccccc2)c2[nH]cnc12 returned ABHD5-PLIN5 inh 4, TLR9-MyD88 block 2, PRMT1 inh 13, rCAG RNA binder 4 and NOD2 RIPK2 PPI -7.
Cc1ccc(NC(=O)CN(C)C(=O)Nc2ccc(C)cc2)cc1 was read as ABHD5-PLIN5 inh 1, TLR9-MyD88 block -10, PRMT1 inh 1, rCAG RNA binder 0 and NOD2 RIPK2 PPI -9.
O=C(/C=C/c1cccs1)c1cc(Cl)ccc1O was read as ABHD5-PLIN5 inh 10, TLR9-MyD88 block -14, PRMT1 inh 3, rCAG RNA binder 1, NOD2 RIPK2 PPI -5 and TLR4-MyD88 BLA 5.
Screening Cc1ccc(NC(=O)CN2C(=O)S/C(=C\c3cc(C)n(C)c3C)C2=O)cc1 returned ABHD5-PLIN5 inh 0, TLR9-MyD88 block 0, PRMT1 inh 2, rCAG RNA binder 13, NOD2 RIPK2 PPI -1 and TLR4-MyD88 BLA -8.
Screening O=C(NC1CC1)c1cc(=S)[nH]c2ccccc12 returned ABHD5-PLIN5 inh -4, TLR9-MyD88 block -3, PRMT1 inh 39*, rCAG RNA binder 1, NOD2 RIPK2 PPI 5 and PRMT1 confirm 19.
`Cc1ccc2nc(C)cc(SCC(=O)N/N=C/c3ccco3)c2c1` gave ABHD5-PLIN5 inh -2, TLR9-MyD88 block -2, PRMT1 inh 52*, rCAG RNA binder 5, NOD2 RIPK2 PPI -14 and PRMT1 confirm -3.
Screening Cc1cc(C)cc(NC(=O)CN(C)CC(=O)N(CC(C)C)c2c(N)n(CC(C)C)c(=O)[nH]c2=O)c1 returned ABHD5-PLIN5 inh 0, TLR9-MyD88 block 2, PRMT1 inh 4, rCAG RNA binder 1 and NOD2 RIPK2 PPI -2.
COc1cccc(NC(=O)/C=C/c2ccco2)c1 was read as ABHD5-PLIN5 inh 9, TLR9-MyD88 block 0, PRMT1 inh 11, rCAG RNA binder 2, NOD2 RIPK2 PPI 1 and TLR4-MyD88 BLA 2.
For CCOc1ccc(N2C(=O)CC(Sc3n[nH]c(-c4ccccc4)n3)C2=O)cc1 (stereo not given) the results were ABHD5-PLIN5 inh -6, TLR9-MyD88 block -7, PRMT1 inh 32*, rCAG RNA binder 10, NOD2 RIPK2 PPI 4, TLR4-MyD88 BLA 10 and PRMT1 confirm 52*.
For Clc1cccc(Cc2c(-c3cccc(Cl)c3)nc3c4ccccc4ccn23)c1 the results were ABHD5-PLIN5 inh 2, PRMT1 inh 2, rCAG RNA binder 2 and NOD2 RIPK2 PPI 9.
`CCOC(=O)N1C(=O)C[C@](Sc2ccc(OC)cc2)(C(=O)N2CCN(C(C)=O)CC2)[C@H]1c1ccc(OC)cc1` gave PRMT1 inh 54*, rCAG RNA binder 3 and PRMT1 confirm 46*.
`C=CCCC[C@H]1OC(=O)[C@H](C)NC(=O)[C@H](C(C)C)NC(=O)[C@@H]2CCCN2C(=O)[C@H](Cc2ccccc2)OC(=O)[C@@H](C(C)C)N(C)C(=O)[C@H](C(C)C)NC(=O)C1(C)C` gave PRMT1 inh 4 and rCAG RNA binder 9.
Screening CCOC(=O)C1=Nc2cccc3c(O)ccc1c23 returned PRMT1 inh 75*, rCAG RNA binder -73 and PRMT1 confirm 80*.
Screening Cc1ccc(NNC(N)=S)cc1Cl returned ABHD5-PLIN5 inh 0, TLR9-MyD88 block -5, PRMT1 inh 28*, rCAG RNA binder 1, NOD2 RIPK2 PPI 2 and PRMT1 confirm 3.
`Cc1ccc(/C=C/C(=O)Nc2nccs2)o1` gave ABHD5-PLIN5 inh 4, TLR9-MyD88 block 4, PRMT1 inh 29*, rCAG RNA binder 5, NOD2 RIPK2 PPI 5, TLR4-MyD88 BLA -1 and PRMT1 confirm 5.
O=C1Nc2cnc(Cl)nc2Nc2ccc(Cl)cc21 was read as PRMT1 inh -3 and rCAG RNA binder 3.
Cc1cccc(N2C(=O)C=CC2=O)c1 was read as ABHD5-PLIN5 inh 6, TLR9-MyD88 block -3, PRMT1 inh 71*, rCAG RNA binder 6, NOD2 RIPK2 PPI 14 and PRMT1 confirm 88*.
O=C(NCCS(=O)(=O)N1CCCCC1)c1ccc2c(c1)OCO2 was read as ABHD5-PLIN5 inh 1, TLR9-MyD88 block 6, PRMT1 inh -1, rCAG RNA binder -1 and NOD2 RIPK2 PPI -4.
